The results in this text go back to the supplement of paper PMC4723716.

Molecules are shown by their SMILES. ± gives the uncertainty stated by the source. Over roughly 9,900 compounds, “viability index relative to DMSO control” has its median near 1; the lowest 2% begin near 0.85. The sample holds the lowest values, similar compounds and a random draw of the others, so the mix is not that of the screen.

This test relates to Plasmodium falciparum NF54 stage V gametocytes. Nature of the test: viability index relative to DMSO control (fraction); higher = less gametocyte killing. Particulars: 2.5 µM, library set: Broad Institute DOS, incubation time: 72 h. Here is the method:
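Broad DOS informer set and blood-stage-active DOS compounds screened in duplicate at 2.5 µM against P. falciparum NF54 stage V gametocytes with the serum-free one-step SaLSSA (1536-well): 72 h at 37 °C under low oxygen, then saponin lysis and MitoTracker Red CMXRos staining, with high-content imaging. Viability index = viable-object count divided by the plate mean of DMSO wells (0 = killed, about 1 = inactive).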
`O=C1CNC[C@@H]2[C@H](c3ccc(Br)cc3)[C@H](CO)N12` gave a viability index of 0.992 ± 0.074.

`O=C1CNC[C@H]2[C@H](c3ccc(Br)cc3)[C@H](CO)N12` showed a viability index of 1.05 ± 0.023.

In turn, `O=C1CNC[C@H]2[C@@H](c3ccc(Br)cc3)[C@H](CO)N12` displayed a viability index of 0.837 ± 0.14.

`COc1cccc(-c2ccc([C@H]3[C@@H](CO)N4CCCCN(C(=O)Cc5ccncc5)C[C@H]34)cc2)c1` had a viability index of 1.06 ± 0.046.

`O=C(O)C[C@@H]1CC[C@H]2NC[C@@H](O)COC[C@@H]2O1` returned a viability index of 1.13 ± 0.034.

Compound `O=C(Cc1ccncc1)N1CCCCN2[C@@H](CO)[C@@H](c3ccc(C#Cc4ccccc4F)cc3)[C@@H]2C1` came in with a viability index of 0.964 ± 0.047.

`O=C(Cc1ccncc1)N1CCCCN2[C@H](CO)[C@@H](c3ccc(C#Cc4ccccc4F)cc3)[C@@H]2C1` returned a viability index of 0.9619 ± 0.0014.

In turn, `O=C(Cc1ccncc1)N1CCCCN2[C@@H](CO)[C@H](c3ccc(C#Cc4ccccc4F)cc3)[C@@H]2C1` yielded a viability index of 0.84 ± 0.22.

In turn, `C[C@@H]1CN([C@@H](C)CO)C(=O)CCCn2cc(nn2)CO[C@@H]1CN(C)C(=O)Oc1ccc2ccccc2c1` displayed a viability index of 1.05 ± 0.019.

`C/C=C/c1ccc([C@@H]2[C@@H]3CN(C(=O)C4CCOCC4)C[C@H]2N3)cc1` yielded a viability index of 1.06 ± 0.011.
